Out of some 330,000 compounds screened, about 3,800 (1.2%) were called active. The entries come from a sample that favours actives as a whole. Values without a mark were called inactive. No stated cut-off is given here; in the data, active means inhibition above about 15%; inconclusive means no clear call, values can overlap the other calls; inactive means below that.
These molecules were tested against NAD-dependent protein deacylase sirtuin-5, mitochondrial (Homo sapiens) (UniProt Q9NXA8) (assay: SIRT5 desuccinylase inhibitors, primary screen, biochemical, fluorescence imaging, single point, set 5 (AID 652115)). Details: Purified SirT5, succinyl-peptide AMC, trypsin-coupled fluorescence; at 15 µM; stronger effect = higher value.
NAD-dependent protein deacylase sirtuin-5, mitochondrial (Homo sapiens), sequence (Q9NXA8 whole entry, looked up): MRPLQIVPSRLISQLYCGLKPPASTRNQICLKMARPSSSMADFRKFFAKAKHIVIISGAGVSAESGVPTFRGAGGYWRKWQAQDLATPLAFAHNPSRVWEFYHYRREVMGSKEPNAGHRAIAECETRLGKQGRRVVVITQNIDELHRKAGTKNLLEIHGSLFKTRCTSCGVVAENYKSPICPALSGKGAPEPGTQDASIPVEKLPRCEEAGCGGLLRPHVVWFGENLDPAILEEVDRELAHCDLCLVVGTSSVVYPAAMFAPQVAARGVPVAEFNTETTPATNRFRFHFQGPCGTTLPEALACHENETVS

SMILES | inhibition
CN(C)C(=O)[C@@H]1[C@@H](CO)[C@@H]2Cn3c(ccc(-c4ccncc4)c3=O)[C@H]1N2C(=O)NC1CCCC1 | -68%
COc1cccc(S(=O)(=O)N(C)C[C@H]2Oc3cc(C#CCN(C)C)ccc3S(=O)(=O)N([C@H](C)CO)C[C@H]2C)c1 | 2.32%
COc1cccc(C#Cc2ccc3c(c2)[C@H]2[C@H](CCN2C(=O)CC2CC2)[C@H](CO)N3)c1 | 0.183%
C[C@H]1CN([C@@H](C)CO)C(=O)Cc2cc(NC(=O)Cn3cnnn3)ccc2O[C@@H]1CN(C)Cc1ccc(-c2ccccc2)cc1 | 4.01%
C[C@@H]1CCCCO[C@@H](CN(C)Cc2ccc3c(c2)OCO3)[C@@H](C)CN([C@@H](C)CO)C(=O)c2cc(NC(=O)Nc3ccccc3)ccc2O1 | 0.341%
C[C@@H]1CN([C@H](C)CO)C(=O)c2cc(-c3cccc(F)c3)cnc2O[C@@H]1CN(C)C | 21.7% (active)
O=C([C@H]1[C@H](CO)[C@H]2Cn3c(ccc(C4=CCCCC4)c3=O)[C@@H]1N2)N1CCCCC1 | -11.2%
O=C(COC(=O)c1ccccc1)c1ccc2c(c1)OCCO2 | 0.878%
CC(C)C(=O)Nc1ccc2c3c(cccc13)CC2 | 18.7% (active)
C[C@H]1CN([C@@H](C)CO)C(=O)c2cc(C#CC3CCCCC3)cnc2O[C@H]1CN(C)S(=O)(=O)c1ccccc1 | 13.2%
O=C(c1ccc(F)cc1)N1CC(=O)N2[C@@H](CO)[C@H](c3ccc(C4=CCCC4)cc3)[C@@H]2C1 | -4.25%
COc1cc(/C=C2\C(=N)N3N=C(CC(=O)N4CCOCC4)SC3=NC2=O)cc(OC)c1OC | -5.1%
O=C(c1cccnc1)N1CC2(C1)[C@@H](c1ccccc1)[C@H](CO)N2C(=O)C1CCC1 | -1.71%
CCC(=O)N1CCCCN2[C@H](CO)[C@@H](c3ccc(-c4cccnc4)cc3)[C@H]2C1 | 0.057%
CCS(=O)(=O)Nc1ccc2c(c1)C(=O)N(C)[C@H]1CC[C@@H](CC(=O)Nc3ccccc3)O[C@H]1CO2 | 2.87%
CC1CCN(C(=S)c2ccc(-c3ccc(Cl)cc3Cl)o2)CC1 | 17.1% (active)
O=C(C[C@H]1CC[C@@H]2[C@H](COC[C@H](O)CN2S(=O)(=O)c2ccc(F)cc2)O1)NCCN1CCCCC1 | -1.86%
COc1ccccc1C(=O)NCc1nnc(SC(C)C(=O)Nc2nccs2)n1C (configuration not stated) | -2%
COc1ccc2c3c([nH]c2c1)[C@H](CO)N(C(=O)C1CCCCC1)CC31CCN(C(=O)c2ccncc2)CC1 | -1.36%
CC(C)NC(=O)N1CC(=O)N2[C@@H](CO)[C@H](c3ccc(C#CCN(C)C)cc3)[C@@H]2C1 | -1.28%
COc1ccc2c3c(n(C)c2c1)[C@H](CO)N(C)CC31CN(S(=O)(=O)c2cccc(C)c2)C1 | 4.2%
C[C@H](CO)N1C[C@H](C)[C@@H](CN(C)C(=O)NC2CCCCC2)Oc2c(NC(=O)Nc3ccc(F)cc3)cccc2C1=O | 103% (active)
COc1ccc(OC)c(-n2c(=S)[nH]c3cc(C(=O)N4CCCCC4)ccc3c2=O)c1 | -0.433%
C[C@@H]1CN([C@H](C)CO)C(=O)c2c(c3ccccc3n2C)-c2ccccc2CO[C@H]1CN(C)Cc1ccc(F)cc1 | 8.7%

SMILES | inhibition
Cc1nnc(NC(=O)c2ccc3nccnc3c2)s1 | 16.3% (active)
Cc1cccnc1NC(=O)Cn1c(=O)oc2ccccc21 | -0.084%
Nc1nnc(SCC(=O)NCC(=O)Nc2ccc(F)c(F)c2F)s1 | 0.518%
NC(=O)c1ccc(Nc2ccc3c(c2)CCC3)c([N+](=O)[O-])c1 | 28.4% (active)
Cc1cc(C=O)c(C)n1-c1ccc(NC2CCCCC2)c([N+](=O)[O-])c1 | 2.63%
O=C(C[C@H]1CC[C@H]2[C@@H](COC[C@@H](O)CN2Cc2ccccc2)O1)N[C@@H]1CCN(Cc2ccccc2)C1 | -3.08%
COc1ccc(S(=O)(=O)NCC(=O)NCc2cc(=O)n(C)c(=O)n2C)cc1F | -2%
CO[C@H]1CN(C)C(=O)c2ccc(NS(=O)(=O)c3cn(C)cn3)cc2OC[C@@H](C)N(CC2CC2)C[C@H]1C | 10.4%
O=C(C[C@@H]1C[C@@H]2c3cc(NS(=O)(=O)c4ccc(F)cc4)ccc3O[C@@H]2[C@H](CO)O1)NCc1cc(F)ccc1F | -3.29%
O=C(Cc1ccccc1)N[C@H]1C=C[C@H](CC(=O)N2CCCCC2)O[C@@H]1CO | 1.42%
CC(C)CCC(C)NC(=O)c1ccc2nccnc2c1 (configuration not stated) | 7.36%
CCOC(=O)CN1C(=O)C(O)(CC(=O)c2ccccn2)c2ccccc21 (configuration not stated) | -3.62%
Cc1ccccc1NC(=O)c1cnn(-c2ccccc2)c1NC(=O)c1ccco1 | 3.74%
C[C@H]1CN([C@@H](C)CO)S(=O)(=O)c2ccc(-c3cccc(C#N)c3)cc2O[C@H]1CN(C)CC1CC1 | -0.017%
CC(=O)N[C@@H]1CC[C@@H](CCNC(=O)C2CC2)O[C@H]1CO | -0.463%
COc1ccc(S(=O)(=O)Nc2ccc3c(c2)C(=O)N([C@@H](C)CO)C[C@H](C)[C@@H](CN(C)S(=O)(=O)c2ccc(F)cc2)OCCCC[C@H](C)O3)cc1 | 3.5%
C[C@@H]1CN([C@H](C)CO)C(=O)Cc2cc(NC(=O)Cc3ccccc3)ccc2O[C@H]1CN(C)Cc1ccc(Oc2ccccc2)cc1 | 11.3%
Cc1cccc(OCC(=O)Nc2ccccc2F)c1 | -2.03%
C[C@@H]1CN([C@@H](C)CO)C(=O)Cc2cc(NC(=O)CCCN(C)C)ccc2O[C@@H]1CN(C)Cc1ccc(-c2ccccc2)cc1 | -0.666%
COc1ccc(CCNS(=O)(=O)c2ccc(F)cc2)cc1OC | -1.59%
COCC(=O)Nc1ccc2c(c1)OC[C@@H](C)N(Cc1ccccn1)C[C@H](C)[C@@H](OC)CN(C)C2=O | -1.91%
O=C(Nc1c(C(=O)N2CCCCC2)cnn1-c1ccccc1)c1ccco1 | 0.316%
CCOC(=O)C(C)Oc1cccc2c(=O)n(CC(=O)NCCc3ccc(OC)c(OC)c3)ccc12 (configuration not stated) | -3.89%
CO[C@H]1CN(C)C(=O)c2cc(NC(=O)Nc3ccccc3F)ccc2OC[C@H](C)N(C)C[C@H]1C | -12%

SMILES | inhibition
Cn1cnc(CCNC(=O)C[C@H]2CC[C@@H]3[C@H](COC[C@@H](O)CN3C(=O)Nc3ccc(Cl)cc3)O2)c1 | 3.58%
Cc1cccc(CN(C)C[C@H]2OCc3cn(nn3)CCCC(=O)N([C@@H](C)CO)C[C@H]2C)c1 | -2.48%
CCC(=O)N1C[C@@H](C)[C@H](OC)CN(C)C(=O)c2ccc(NC(=O)c3ccc(F)cc3)cc2OC[C@@H]1C | -5.95%
CCOC(=O)[C@]12CCCC=C1N(CCC1=CCCCC1)C(=O)[C@H](CC(=O)N1CCN(C(=O)c3ccco3)CC1)C2 | 16.3% (active)
CN1C(=O)c2cc(NC(=O)c3cscn3)ccc2OC[C@@H]2O[C@H](CC(=O)N3CCCCC3)CC[C@H]21 | 10.6%
COc1ccc(/C=C2\SC(=S)N(CC(=O)NNC(=O)c3ccncc3)C2=O)cc1 | 36.3% (active)
CO[C@@H]1CN(C)C(=O)c2cc(NC(=O)CC(F)(F)F)ccc2OC[C@H](C)N(S(=O)(=O)c2cn(C)cn2)C[C@H]1C | 1.11%
COc1cccc(OCC(=O)Nc2ccccc2C(N)=O)c1 | 29.5% (active)
CCCCNC(=O)C[C@@H]1C[C@@]2(C(=O)OC)CC(C)(C)CC=C2N(Cc2ccco2)C1=O | 21.7% (active)
CN(C(=O)CSc1nncc2ccccc12)C1CCCCC1 | 1.3%
CO[C@H]1CN(C)C(=O)c2ccc(NC(=O)Nc3c(C)noc3C)cc2OC[C@@H](C)NC[C@H]1C | -5.86%
C[C@H](CO)N1C[C@H](C)[C@@H](CN(C)CC2CCOCC2)Oc2ncc(C#Cc3ccc(F)cc3)cc2C1=O | -1.14%
O=C(Cn1ncc2c3ccccc3n(Cc3ccccc3)c2c1=O)NCCCN1CCOCC1 | 0.065%
CO[C@@H]1CN(C)C(=O)c2ccc(NC(=O)C3CCCCC3)cc2OC[C@@H](C)N(Cc2nccs2)C[C@@H]1C | 3.01%
COc1ccc2c3c(n(C)c2c1)[C@@H](CO)N(CC1CC1)CC31CCN(C(=O)c2ccc3c(c2)OCO3)CC1 | 3.18%
O=S(=O)(NC1CC1)c1ccc2c3c(cccc13)CC2 | -2.65%
COCC(=O)N[C@@H]1C[C@@H]2O[C@@H](CO)CC[C@@H]2O[C@@H]1CCc1ccc(-c2ccccc2)cc1 | -3.27%
Cc1noc(C)c1NC(=O)N(C)C[C@H]1OCCCC[C@@H](C)Oc2ccc(NC(=O)NC(C)C)cc2C(=O)N([C@@H](C)CO)C[C@H]1C | 1.72%
COCCCNC(=S)N(Cc1ccccc1)Cc1ccc(F)cc1 | 15.1% (active)
CN(C)S(=O)(=O)c1ccc(C(=O)NCCN=C2NS(=O)(=O)c3ccccc32)cc1 | 15.2% (active)
CCN(c1ccccc1)S(=O)(=O)c1ccc(OCC(=O)N2CCCC2)cc1 | -0.147%
COc1ccccc1CNC(=O)C[C@H]1C[C@@H]2c3cc(NC(=O)Nc4ccccc4F)ccc3O[C@@H]2[C@H](CO)O1 | -5.72%
CC(=O)Nc1ccc2c3c(ccc([N+](=O)[O-])c13)CC2 | -1.7%
C[C@@H]1CN([C@H](C)CO)C(=O)c2cccc(NC(=O)Nc3ccccc3)c2O[C@@H]1CN(C)C(=O)NC1CCCCC1 | 3.35%
